The results in this text go back to PubChem BioAssay (NCATS).

Records with an inconclusive call do not appear. Entries that show only a call come without a potency. Active and inactive are the calls of the source. The call rests on the fitted dose curve; in most records, active means well fitted activation curve with a large enough effect; inconclusive means small, poorly fitted or top-dose-only effect; inactive means no such curve, though single readings can be large or run the other way.

The target of this test is Rap guanine nucleotide exchange factor 3 (Homo sapiens) (UniProt O95398). As to the kind of experiment: Confirmatory qHTS for agonist of cAMP-regulated guanine nucleotide exchange factor 3 (EPAC1) (AID 1645881).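 Further: EPAC1 catalysed release of BODIPY-GDP from Rap1B seen as fluorescence loss; nearly all actives have a fitted effect of over 75% in size.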 As to conditions: EPAC1 Rap1B BODIPY-GDP exchange fluorescence; series mostly up to 154 µM. A general note: In qHTS, concentration-response curves come from the screen itself.
Sequence of Rap guanine nucleotide exchange factor 3 (Homo sapiens) (O95398 whole entry, looked up): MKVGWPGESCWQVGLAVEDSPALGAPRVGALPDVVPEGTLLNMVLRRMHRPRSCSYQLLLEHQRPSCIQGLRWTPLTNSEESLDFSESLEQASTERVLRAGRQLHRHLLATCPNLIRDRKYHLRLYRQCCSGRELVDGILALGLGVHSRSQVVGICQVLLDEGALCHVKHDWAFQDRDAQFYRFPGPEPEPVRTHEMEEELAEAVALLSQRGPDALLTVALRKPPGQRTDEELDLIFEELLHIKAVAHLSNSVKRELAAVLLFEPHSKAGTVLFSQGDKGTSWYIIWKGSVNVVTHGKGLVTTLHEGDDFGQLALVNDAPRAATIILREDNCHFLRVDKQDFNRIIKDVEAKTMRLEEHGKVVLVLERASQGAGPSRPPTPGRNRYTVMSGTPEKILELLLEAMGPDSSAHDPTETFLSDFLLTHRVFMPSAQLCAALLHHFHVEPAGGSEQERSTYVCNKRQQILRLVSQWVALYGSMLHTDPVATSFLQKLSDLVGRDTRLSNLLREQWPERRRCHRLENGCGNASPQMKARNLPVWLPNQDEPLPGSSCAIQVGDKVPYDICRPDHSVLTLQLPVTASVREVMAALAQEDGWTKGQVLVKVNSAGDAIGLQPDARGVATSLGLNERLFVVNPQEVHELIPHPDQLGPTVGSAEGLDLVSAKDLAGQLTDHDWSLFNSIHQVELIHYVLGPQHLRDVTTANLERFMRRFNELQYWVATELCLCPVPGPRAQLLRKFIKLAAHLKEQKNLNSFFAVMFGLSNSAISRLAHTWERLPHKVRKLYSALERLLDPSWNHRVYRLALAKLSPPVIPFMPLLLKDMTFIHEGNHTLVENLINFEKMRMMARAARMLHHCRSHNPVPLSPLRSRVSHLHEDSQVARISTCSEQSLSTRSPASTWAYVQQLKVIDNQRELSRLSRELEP
As to `Fc1ccc2cnc(-c3ccccc3)c(-c3ccc(C(F)(F)F)cc3)c2c1`, the Potency entry is “inactive”.

With `COC(=O)c1cn(C(=O)c2ccccc2Cl)c2ccccc12`, the Potency entry is “inactive”.

As to `NS(=O)(=O)c1ccc(N/N=C/c2ccc(C(=O)O)cc2)c([N+](=O)[O-])c1`, the Potency entry is “inactive”.

For the compound `O=C(O)CSc1nnc(COc2cccc3ccccc23)n1Cc1ccccc1`, the Potency result is “inactive”.

Consider `CCOc1cc(/C=N/O)cc(Br)c1OCc1ccc(Cl)cc1`, for which the Potency entry is “inactive”.

On to `COc1ccc(-c2nc(CCNS(=O)(=O)c3ccc4c(c3)OCCO4)cs2)cc1`, for which the Potency result is “inactive”.

Take `Cn1c2ccccc2c2cc(/C=N/NC(=O)c3cc(O)cc(O)c3)ccc21`: the Potency result was “inactive”.

As for `CC(C)CNC(=O)C1(C)CCCCCN1Cc1ccccc1-c1ccccc1` (stereo not drawn), the Potency entry was “inactive”.

In the case of `Cc1cc(C)c2c(CN3CCC(C)CC3)cc(=O)oc2c1`, the Potency entry was “inactive”.

As to `O=C(N/N=C/c1ccoc1)c1cc(O)cc(O)c1`, the Potency entry is “inactive”.

In the case of `C=C1SC(Nc2c(C)cccc2C)=NC12CCCCC2`, the Potency entry is “inactive”.

As for `COc1cnc(N(C)C)nc1Sc1cccc(Cl)c1`, the Potency entry is “inactive”.

Take `CCOc1cnc(-c2c(-c3ccccc3Cl)noc2C)o1`: the Potency result is “inactive”.

`O=C1[C@H](Cc2ccccc2)NCC=CC[C@@H](c2ccc(Cl)cc2)N1Cc1ccc(Cl)cc1`: the Potency result was “inactive”.

As to `CC(=O)C1=C(O)C2(C)c3c(O)c(C)c(O)c(C(C)=O)c3OC2CC1=O` (stereo not drawn), the Potency entry was “inactive”.

As to `Cc1cc2c(N)cccc2nn1`, the Potency entry was “inactive”.

`C[C@H](CO)N1C[C@H](C)[C@@H](CN(C)C)Oc2c(NS(=O)(=O)c3ccccc3)cccc2C1=O`: the Potency result is “inactive”.

Regarding `O=S(=O)(Nc1nccs1)c1ccc(Nc2nnc(-c3ccccc3)c3ccccc23)cc1`, the Potency entry was “inactive”.
